Only some compounds are listed: those with a hit (about 3.4% of all), similar ones and a draw of the others.
TWEAK Fn14 block: blocks TWEAK-Fn14 interaction in a reporter cell assay; TWEAK-stimulated Fn14 reporter cells, luciferase luminescence, 8 h; inhibition, % at 10 µM; actives 2% (n = 360,000); in the data active = inhibition above about 50%
TRPM1 prom inh: MITF TRPM1 promoter inhibition in SK-MEL-5 cells; SK-MEL-5 TRPM1 promoter luciferase, 24 h; actives 0.83% (n = 330,000); AID 488899; inhibition, % at 12.5 µM;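 active = mean inhibition across replicates of 60% or more, whatever share of single replicates reaches that level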
HIF-2a block: inhibitors of HIF-2a; inhibition, % at 18.8 µM; actives 0.72% (n = 360,000); AID 624352; 786-0 RCC cells HIF-2a reporter, luciferase luminescence, overnight;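 active = inhibition of the luminescence signal of 40% or more relative to plate controls, in a single-dose primary screen at 18.75 µM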
Shn3 3UTR inh: Schnurri-3 reporter inhibition in Clone20 osteoblasts; inhibition, % at 12.5 µM; AID 588674; actives 0.52% (n = 360,000); Clone20 osteoblast Shn3 3'UTR firefly luciferase, 24 h;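 active = mean inhibition of at least 75% with every replicate also reaching 75%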;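 note: 0% = median of neutral control wells and 100% = pilot-screen positive control compound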
EBV LMP1 NFkB: reduces LMP1-driven NF-kappaB luciferase signal. LMP1-induced NF-kappaB luciferase reporter cells, luminescence. inhibition, % at 12.5 µM. actives 0.69% (n = 350,000); in the data active = inhibition above about 41%;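 note: 0% = neutral control wells and 100% = reference inhibitor control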
TROY NFkB inh: TROY signaling inhibition | actives 0.98% (n = 360,000) | inhibition, % at 10 µM | Q293 LMP1-TROYcd NF-kB luciferase reporter, 4 h;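 active = compounds whose plate-normalised and pattern-corrected inhibition of the luciferase reporter signal at the single screening dose is 50% or more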
Mdm2-MdmX confirm: confirmation of inhibitors of human Mdm2/MdmX interaction, set 2; actives 99% (n = 740); shares compounds with HIF-2a block; inhibition, % at 8 µM; SaOS-2 split-luciferase Mdm2/MdmX complementation, luminescence; AID 504601;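 active = mean inhibition of the luminescence signal across two replicates at or above 26 percent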
HIF-2a conf: confirmation of HIF-2a inhibitors; 786-0 RCC cells, HIF-2a luciferase reporter luminescence, overnight; inhibition, % at 18.8 µM; actives 56% (n = 1,800); shares compounds with HIF-2a block;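 active = mean inhibition across four replicates of at least 40 percent at the single tested concentration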
HIF-1a counter: counter-screen for HIF-2a inhibitors: HIF-1a inhibition in MiaPaCa-2 cells; shares compounds with HIF-2a block; MiaPaCa-2 HIF-1a luciferase reporter, desferoxamine, overnight; inhibition, % at 18.8 µM; actives 72% (n = 1,800);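 active = mean inhibition of the reporter signal across four replicates at the single tested dose of 50% or more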
Starred values were filed as active, the others as inactive; nt = no result shown.

SMILES | TWEAK Fn14 block | TRPM1 prom inh | HIF-2a block | Shn3 3UTR inh | EBV LMP1 NFkB | TROY NFkB inh | Mdm2-MdmX confirm | HIF-2a conf | HIF-1a counter
COc1cccc(NC(=O)CSc2nc3c([nH]c4ccccc43)c(=O)n2C)c1 | 4 | 31 | 51* | 15 | -53 | -3 | nt | 0 | 26
CC(NC(=O)c1ccc([N+](=O)[O-])o1)C12CC3CC(CC(C3)C1)C2 (stereo not drawn) | 4 | 70* | 64* | 51 | -9 | 6 | nt | 21 | 103*
O=C(CN1C(=O)c2ccccc2S1(=O)=O)c1ccc(OC(F)F)cc1 | 98* | 65* | 52* | 74 | 82* | 82* | nt | 75* | 64*
CC(C)=CCC/C(C)=C/CNC(=O)C[C@H]1C[C@H](C(=O)N2CCOCC2)[C@@]2(CCC3CCCC3)c3[nH]c4cc(CCC(=O)N(C)C)ccc4c3CCN2C1=O | 26 | 15 | 80* | 53 | 9 | 41 | nt | -6 | 106*
COc1ccc(C(C)(O)c2nc(-c3cccs3)cs2)cc1 (stereo not drawn) | 15 | nt | -5 | 20 | nt | 10 | nt | nt | nt
COc1ccc(C(=O)Nc2ccc(OCC(F)(F)C(F)F)c(C(F)(F)F)c2)cc1OC | -2 | -3 | -1 | -9 | -29 | 32 | nt | nt | nt
CCN(CC)S(=O)(=O)c1cccc(NC(=O)Nc2cccc(C(F)(F)F)c2)c1 | 78* | 35 | 41* | 65 | 46* | 56* | 95* | -14 | 102*
CC(=O)CSc1ccc(-c2nc3cc(C)c(C)cc3[nH]2)cn1 | 102* | 83* | 67* | 69 | 72* | 88* | nt | 85* | 100*
O=C1CCCCC1Sc1nnc(-c2ccc3c(c2)OCO3)o1 (stereo not drawn) | 104* | 45 | 69* | 25 | 56* | 87* | nt | 86* | 92*
Cc1[nH]c(=O)nc(SCc2cccc(Cl)c2)c1C#N | 32 | 14 | 23 | -1 | -5 | 1 | nt | nt | nt
O=C1C=CC(=O)N1CCCCCCCCCCN1C(=O)C=CC1=O | 27 | 91* | 71* | 93* | -4 | 30 | nt | 61* | 80*
O=C(CCc1nc2ccccc2c(=O)[nH]1)N1CCN(S(=O)(=O)c2ccccc2Br)CC1 | 4 | 26 | 48* | -2 | -5 | -2 | nt | 23 | 89*
O=C(Nc1ccccc1N1CCN(C(=O)c2ccccc2)CC1)c1ccc(Br)o1 | 2 | 1 | 1 | -11 | 0 | 6 | nt | nt | nt
CCN1C(=O)c2cccc3c(S(=O)(=O)N(C(=O)c4ccncc4)c4ccc(OC)cc4)ccc1c23 | 31 | 21 | 1 | 13 | 7 | 31 | nt | nt | nt
c1cnc2ccc(-n3ccnc3)cc2c1 | 22 | nt | 4 | 0 | nt | 23 | nt | nt | nt
CCN(N=O)c1ccc(C=C2C=Cc3ccccc32)cc1 | 39 | -91 | -212 | -60 | -43 | 38 | nt | nt | nt
COc1ccc(CN2C(=O)C(CC(=O)NCc3cccs3)CC(C(=O)N3CCOCC3)=C2C)cc1 (stereo not drawn) | 3 | nt | -2 | -2 | 4 | 1 | nt | nt | nt
COc1ccc(CCNC(=O)CNCCc2ccc(F)cc2)cc1 | 15 | -7 | 13 | 3 | 4 | 3 | nt | nt | nt
Cn1cc(CN2CCC(C(=O)NC(c3ccc(F)cc3)c3ccc4ccccc4n3)CC2)c2ccccc21 (stereo not drawn) | -19 | nt | 92* | 45 | nt | 8 | nt | -3 | 106*
CCOC(=O)Cc1csc(NC(=O)c2ccc(C)cc2)n1 | -1 | -17 | -8 | -10 | 10 | -10 | nt | nt | nt
CCC(C)(C)C1CCC2(CC1)NC(=O)N(CC(=O)NCCc1c[nH]c3ccccc13)C2=O (stereo not drawn) | 6 | 8 | 19 | 19 | -10 | 18 | nt | nt | nt
O=[N+]([O-])c1ccc(O)c(-c2nc(-c3ccccc3)c(-c3cccs3)[nH]2)c1 | 25 | 27 | -4 | 0 | 1 | 37 | 95* | nt | nt
O=C(O)c1ccc(N/N=C/c2ccc(OC(=O)c3cccc(Cl)c3)cc2)cc1 | -1 | 78* | 72* | 19 | 61* | 53* | nt | 83* | 83*
CCOc1ccc(C(NC(=O)CC)c2c(O)ccc3ccccc23)cc1 (stereo not drawn) | -21 | 2 | 14 | -8 | -1 | -5 | nt | nt | nt
CCOc1ccc(N2C(=O)CSC2=S)cc1 | 33 | -2 | 31 | 1 | 4 | 23 | nt | nt | nt

Screening results deposited in PubChem by several laboratories.
